The record followed here is PubChem BioAssay (NCATS).

Assay [1] is described as follows: Cell Viability - BJ (AID 421; calls by dose curve;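 further: potency means the concentration at half of the fitted maximal effect; cells exposed to compound for 40 hours at 37 °C before readout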). The conditions noted are these: BJ fibroblast viability, qHTS. The gist of the method:
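Normal human BJ foreskin fibroblasts, 1500/well in complete medium, treated 40 hr at 37 °C. Cellular ATP by CellTiter-Glo luminescence; normalized to DMSO and 100 uM tamoxifen, AC50 from Hill fit.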

The nature of assay [2]: Cell Viability - HUV-EC-C (AID 542).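 Further: cells exposed to compound for 40 hours; on the % scale 0 is the no-effect control and ±100 the full control effect; nearly all actives have a fitted effect of over 35% in size.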 The conditions noted are these: HUV-EC-C endothelial cell viability, qHTS; series mostly up to 92.2 µM. The essentials: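 Decrease in cellular ATP, quantified by luciferase luminescence, reflects toxicity in normal human vascular endothelial HUV-EC-C cells given compound for 40 hr in complete culture medium. Values are AC50s from concentration-response curves.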

A short description of assay [3]: Cellular Toxicity (caspase-3) HUV-EC-C (AID 656). The conditions noted are these: HUV-EC-C cells, caspase-3 activation (apoptosis), vehicle = 0, 100 µM tamoxifen = 100%; series mostly up to 92.2 µM. The gist of the method: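 Read-out: luminescence proportional to caspase 3/7 activity, measured 20 min after adding Caspase-Glo 3/7 reagent. Cells (HUV-EC-C) had received compound for 16 hr at 37°C. Increases relative to DMSO and 100 uM tamoxifen gave concentration-response AC50 values.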

Assay [4] is described as follows: Cellular Toxicity (caspase-3) MRC-5 (AID 659). To be noted: MRC-5 cells, luminescence, normalized: DMSO 0%, 10 µM staurosporine 100%; series mostly up to 91.7 µM. The essentials:
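Luminescence from caspase-cleaved aminoluciferin substrate (Caspase-Glo 3/7, 1 hr RT) reports caspase 3/7 activity in MRC-5 lung fibroblasts after 16 hr compound exposure. Normalized to DMSO basal and 10 uM staurosporine as 100%; AC50 from Hill fits.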

The nature of assay [5]: Cellular Toxicity (caspase-3) Mesangial (AID 660).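 Further: cells exposed to compound for 16 h before the caspase read.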 To be noted: mesangial cells, normalized: DMSO 0%, 100 µM tamoxifen 100%; series mostly up to 91.7 µM. The essentials:
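Concentration-response qHTS: compound-induced rise in caspase 3/7 luminescence in human mesangial cells after 16 h, normalized to DMSO and 100 uM tamoxifen controls.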

Assay [6] is described as follows: Cellular Toxicity (caspase-3) SK-N-SH (AID 661). To be noted: SK-N-SH caspase-3 activation, qHTS; series mostly up to 91.7 µM. The gist of the method:
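Caspase 3/7 activation is measured as a luminescence increase from aminoluciferin released by substrate cleavage in SK-N-SH cells after 16 hr compound treatment; values are AC50 from concentration-response curves.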

A short description of assay [7]: Cellular Toxicity (caspase-3) Hek293 (AID 664).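 Further: cells exposed to compound for 16 h at 37 °C before readout.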 To be noted: HEK293 caspase-3 activation, DMSO = 0%, 100 µM tamoxifen = 100%; at 92.2 µM (top of the series). The gist of the method: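 Activation of caspase-3/7 is measured as increased luminescence from cleaved peptide-aminoluciferin substrate in HEK293 cells treated 16 hours at 37 °C. AC50 values come from Hill-equation fits of concentration-response data.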

Assay [8] in a line: Cellular Toxicity (caspase-3) NIH 3T3 (AID 666).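 Further: caspase signal read after 16 h compound exposure; 0% = DMSO basal and 100% = 100 µM tamoxifen stimulation.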 The conditions noted are these: NIH 3T3 caspase-3 activation, apoptosis/toxicity; series mostly up to 92.2 µM. The essentials:
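Concentration-response qHTS in NIH 3T3 mouse fibroblasts scores caspase-3/7 activation as rising luminescence after 16 hr compound exposure. Signals are scaled between DMSO-only and 100 uM tamoxifen.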

Assay [9] is described as follows: MultiTox-Fluor Cytotoxicity Assay - LYMP1-001 - Dead Cells (AID 946).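 Further: 0% = DMSO and 100% = tetraoctylammonium bromide.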 The conditions noted are these: LYMP1-001 lymphoblastoid cells, dead-cell protease fluorescence; series mostly up to 92.2 µM. The gist of the method: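 LYMP1-001 lymphoblastoid cells (2500/well) treated 16 h at 37 C. Dead-cell protease cleavage of bis-AAF-R110 read at Ex/Em 485/520. Normalized to DMSO and 15 uM tetraoctylammonium bromide; AC50 from Hill fits.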

Assay [10] is described as follows: Cell Viability - LYMP1-002 - Assay at 16 hr (AID 948).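 Further: 0% = DMSO alone and full effect = 92 µM tetraoctylammonium bromide.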 To be noted: LYMP1-002 lymphoblastoid cell viability; series mostly up to 92.2 µM. The essentials: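 Acute cytotoxicity is scored as a concentration-dependent fall in intracellular ATP in a human lymphoblastoid line (LYMP1-002) after 16 hr compound exposure at 37 C, measured by luciferase luminescence.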
A short description of assay [11]: MultiTox-Fluor Cytotoxicity Assay - LYMP1-003 - Live Cells (AID 962).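 Further: 0% = DMSO only and full loss = 92 µM tetraoctylammonium bromide; cytotoxic hits lower the live-cell protease signal.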 The conditions noted are these: LYMP1-003 lymphoblastoid cells, MultiTox-Fluor live-cell protease fluorescence; series mostly up to 92.2 µM. The essentials:
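Cells plated at 2500 per well and incubated 5 hr; compounds added and incubated 16 hr at 37 C; MultiTox-Fluor reagent added for 60 min at room temperature; fluorescence of liberated AFC measured at 405/510 nm.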

Assay [12] in a line: Cell Viability - LYMP2-003 (AID 965).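 Further: cells exposed to compounds for 24 h before reading; nearly all actives have a fitted effect of over 50% in size.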 Further: potency means the concentration at half of the fitted maximal effect. To be noted: LYMP2-003 lymphoblastoid cell viability; series mostly up to 92.2 µM. The essentials: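 Acute cytotoxicity is scored as a concentration-dependent drop in intracellular ATP, measured by luciferase luminescence in human lymphoblastoid cells treated for 24 hours at 37 C. AC50 values derive from Hill-equation modelling.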
The nature of assay [13]: Cell Viability - LYMP2-013 (AID 970).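 Further: cells exposed to compound for 24 h at 37 °C; nearly all actives have a fitted effect of over 55% in size.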 Further: potency means the concentration at half of the fitted maximal effect. The conditions noted are these: LYMP2-013 lymphoblastoid cells viability; series mostly up to 92.2 µM. The gist of the method: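 Acute toxicity was measured in human lymphoblastoid cells (2500/well) exposed to compound titrations for 24 hr, with ATP luminescence (CellTiter-Glo) as read-out and AC50 fitted by Hill equation.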
Assay [14] is described as follows: Cell Viability - LYMP2-015 (AID 971). Further: nearly all actives have a fitted effect of over 55% in size. Further: potency means the concentration at half of the fitted maximal effect. The conditions noted are these: LYMP2-015 lymphoblastoid cell viability; series mostly up to 92.2 µM. The gist of the method:
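Acute toxicity was scored as a concentration-dependent drop in intracellular ATP in lymphoblastoid cells after 24 hr compound exposure in complete medium. Detection used CellTiter-Glo luciferase luminescence.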

Assay [15] in a line: Cell Viability - LYMP2-017 (AID 972).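 Further: cells exposed to compound for 24 hours at 37 °C; nearly all actives have a fitted effect of over 55% in size.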 Further: potency means the concentration at half of the fitted maximal effect. The conditions noted are these: LYMP2-017 lymphoblastoid cell viability; series mostly up to 92.2 µM. The essentials:
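Steps: plate 2500 lymphoblastoid cells per well; incubate 5 hr at 37 C; add compound across a concentration series and incubate 24 hr at 37 C; add CellTiter-Glo and read luminescence after 30 min at room temperature; fit Hill curves for AC50.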

A short description of assay [16]: Cell Viability - LYMP2-007 (AID 979).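 Further: cells exposed to compound for 24 h before reading; nearly all actives have a fitted effect of over 60% in size.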 Further: potency means the concentration at half of the fitted maximal effect. To be noted: LYMP2-007 lymphoblastoid cell viability; series mostly up to 92.2 µM. The gist of the method:
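Acute toxicity is scored as a concentration-dependent fall in intracellular ATP in human lymphoblastoid cells treated 24 hr at 37 C, measured by luciferase luminescence; Hill-equation modelling yields AC50.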

Assay [17] is described as follows: qHTS Assay for Identification of Small Molecule Inducers of Hypoxia Response (AID 2120; active means well fitted curve in the direction sought with a large enough effect in the signal ratio, with a control signal flat, not every such curve was filed as active; the % refers to the signal ratio; further: 0% is about no effect). The conditions noted are these: hypoxia response reporter cells, beta-lactamase ratio readout; series mostly up to 104 µM. The gist of the method: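 Induction of beta-lactamase reporter activity was measured in CellSensor HRE-bla ME-180 cells after 17 h compound treatment at 37 degrees C, using CCF4 substrate and the 460nm/530nm emission ratio to derive AC50 values.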

The target in assay [18] is Peroxisome proliferator-activated receptor alpha (Homo sapiens) (UniProt Q07869). In words: qHTS assay for small molecule agonists of the peroxisome proliferator-activated receptor alpha (PPARalpha) signaling pathway (AID 651778). Further: % of control where 0% means no effect. To be noted: PathHunter PPARalpha complementation, chemiluminescence, 6 h; stronger effect = higher value. The essentials: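 Cells plated at 2,000/well and held overnight at 37 C, 5% CO2, then compound added by pin tool for 6 hr; after PathHunter detection reagent and 60 min at room temperature, chemiluminescence from enzyme complementation was read.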

Assay [19] can be described thus: qHTS assay for small molecule agonists of the antioxidant response element (ARE) signaling pathway measured by Nrf2-dependant transcriptional activity - cell viability counter screen (AID 720653; active means well fitted curve in the direction sought with a large enough effect in the repeat runs; an effect the other way counts as inactive or inconclusive; further: on the % scale 0 is the no-effect control and ±100 the full control effect). The conditions noted are these: ARE-bla HepG2 viability, CellTiter-Glo ATP luminescence, 16 h; stronger effect = lower value. The essentials:
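ARE-bla HepG2 cells (2,000/well) rested 5 hrs at 37C/5% CO2, then exposed to compounds in DMSO for 16 hrs. Viability was read in the same wells as intracellular ATP by luminescence, 30 min at room temperature after reagent addition.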

Assay [20] can be described thus: qHTS assay for cell viability of the p53RE-bla HCT-116 cell line (AID 743292). Further: on the % scale 0 is the no-effect control and ±100 the full control effect; nearly all actives have a fitted effect of over 55% in size. The conditions noted are these: p53RE-bla HCT-116 viability, ATP luminescence, 16 h; series mostly up to 95 µM. The gist of the method:
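ATP-based luminescence, 16 h compound exposure at 37 C, p53RE-bla HCT-116 cells at 4,000/well.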

Where “and” joins values, the source holds several entries; their conditions need not be identical. Equal entries are not always repeated. Unmarked numbers belong to inactive results. Inconclusive results are not listed. Calls of active or inactive are those of the source. Unless noted, the call rests on the fitted dose curve; in most records, active means well fitted curve in the direction sought with a large enough effect; inconclusive means small, poorly fitted or top-dose-only effect, or another doubt; inactive means no such curve, though single readings can be large; an effect the other way counts as inactive or inconclusive.

Sequence of Peroxisome proliferator-activated receptor alpha (Homo sapiens) (Q07869 whole entry, looked up): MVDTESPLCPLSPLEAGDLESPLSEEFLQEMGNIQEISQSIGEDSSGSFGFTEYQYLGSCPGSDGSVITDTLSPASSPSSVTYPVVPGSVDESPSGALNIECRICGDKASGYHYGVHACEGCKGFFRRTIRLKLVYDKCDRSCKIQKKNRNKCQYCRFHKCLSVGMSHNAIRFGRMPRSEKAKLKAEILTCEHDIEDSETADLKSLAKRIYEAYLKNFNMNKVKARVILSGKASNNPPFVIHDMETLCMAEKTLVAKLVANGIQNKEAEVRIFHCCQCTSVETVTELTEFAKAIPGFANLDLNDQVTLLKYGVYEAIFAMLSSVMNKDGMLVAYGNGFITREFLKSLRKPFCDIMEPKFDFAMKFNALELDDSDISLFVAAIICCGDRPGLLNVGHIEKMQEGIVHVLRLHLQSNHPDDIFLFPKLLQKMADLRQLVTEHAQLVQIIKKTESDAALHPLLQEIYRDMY

As to `Cl/C=C/CCl`, the Potency in assay [1] was over 92 µM. For the same molecule, the Potency result in [2], in assay [6], in assay [8], in [12], in assay [13] and in assay [14] was “inactive” in each case. Moreover, the Potency entry in assay [15], in [16], in assay [17] and in assay [20] was “inactive” throughout. The result in assay [3], in assay [4], in [5], in assay [9], in [10] and in [11] was inactive. Besides, the caspase-3 activation in assay [7] is -1.73%. The max response in assay [18] was -3.36%; in assay [19] it was -1.22%.

Consider `CCCCCc1cc(O)cc(O)c1`, for which the Potency in [1] was over 92 µM. Also, the Potency result in [2], in assay [6], in assay [8], in [12], in assay [13] and in assay [14] was “inactive” in each case. The Potency result in [15], in assay [16], in [17] and in assay [20] was “inactive” each time. Moreover, the molecule was classed as inactive in assay [3], in assay [4], in [5], in [9], in [10] and in [11]. Also, the caspase-3 activation in assay [7] was 1.25%. Besides, the max response in assay [18] is -5.69%; in assay [19], 8.35%.

For the molecule `COc1cc(-c2ccc(N)c(OC)c2)ccc1N`, in assay [1], the Potency was over 92 µM. Also, the Potency entry in assay [2], in assay [6], in assay [8], in [12], in assay [13] and in assay [14] was “inactive” each time. The Potency result in assay [15], in [16], in [17] and in assay [20] was “inactive” in each case. For the same molecule, the call in assay [3], in assay [4], in assay [5], in [9], in [10] and in assay [11] was inactive. Moreover, in assay [7], the caspase-3 activation was -1.4%. In addition, the max response in assay [18] was -3.45% and -1.48% and -1.31%; in assay [19] it was 19% and 0.28% and -8.23%.

Regarding `CCCCC(=O)Cl`, the Potency in [1] is over 92 µM. In addition, the Potency result in [2], in assay [6], in assay [8], in assay [12], in assay [13] and in [14] was “inactive” throughout. Also, the Potency result in assay [15], in [16], in [17] and in assay [20] was “inactive” throughout. For the same molecule, the call in assay [3], in assay [4], in assay [5], in assay [9], in [10] and in [11] was inactive. Further, in [7], the caspase-3 activation was -0.249%. The max response is -8.92% in assay [18] and 2.67% in assay [19].

In the case of `CN1CSC(=S)N(C)C1`, the Potency in assay [1] is over 92 µM; in assay [12] it was 31.6 µM (active); in assay [13], 39.8 µM (active); in [14], 31.6 µM (active); in assay [15], 25.1 µM (active); in assay [16], 31.6 µM (active). The Potency entry in assay [2], in [6], in assay [17] and in assay [20] was “inactive” throughout. Moreover, the result in [3], in assay [4] and in assay [9] was inactive. The max response in assay [18] was -4.77% and -6.32%; in assay [19] it was -1.99% and -0.305%.

As to `Nc1cc(Cl)ccc1Cl`, the Potency in [1] is over 92 µM. For the same molecule, the Potency entry in [2], in assay [6], in [8], in assay [12], in assay [13] and in assay [14] was “inactive” throughout. Also, the Potency result in assay [15], in assay [16], in [17] and in [20] was “inactive” in each case. The molecule was classed as inactive in [3], in assay [4], in [5], in assay [9], in [10] and in assay [11]. In assay [7], the caspase-3 activation is -0.435%. Also, the max response in [18] is -1.24%; in assay [19], 5.24%.
